This is a sample that favours compounds with a hit; in the whole collection about 7.3% have one here.
FLuc counter: qHTS profiling assay for firefly luciferase inhibitor/activator using purifed enzyme and Km concentrations of substrates (counterscreen for miR-21 project); Luciferin 4-monooxygenase (Photinus pyralis), P08659; Potency, µM (series often up to 57.5 µM), for inactives: at the top dose activity change, negative = inhibition, hits mostly inhibitors; purified FLuc, Km substrates, luminescence inhibition; actives 6.9% (n = 360,000);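 further: plate controls were vehicle for no effect and reference inhibitor for full effect; nearly all actives have a fitted effect of over 55% in size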
Target sequence (P08659 whole entry, looked up): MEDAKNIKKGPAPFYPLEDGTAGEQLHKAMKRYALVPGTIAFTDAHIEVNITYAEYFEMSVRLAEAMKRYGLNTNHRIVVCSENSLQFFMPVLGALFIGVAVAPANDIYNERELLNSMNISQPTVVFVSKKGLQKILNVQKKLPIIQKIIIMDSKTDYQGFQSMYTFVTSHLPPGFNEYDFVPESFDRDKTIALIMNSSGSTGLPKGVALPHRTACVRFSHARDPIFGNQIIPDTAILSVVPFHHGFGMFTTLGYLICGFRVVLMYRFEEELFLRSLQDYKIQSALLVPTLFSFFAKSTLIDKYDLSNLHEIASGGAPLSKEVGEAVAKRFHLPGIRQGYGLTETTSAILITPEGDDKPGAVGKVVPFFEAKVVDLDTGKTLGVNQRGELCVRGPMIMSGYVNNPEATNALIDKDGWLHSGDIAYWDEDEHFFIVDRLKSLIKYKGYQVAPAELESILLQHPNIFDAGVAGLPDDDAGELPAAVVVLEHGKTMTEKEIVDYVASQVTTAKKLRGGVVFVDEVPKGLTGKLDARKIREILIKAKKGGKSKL
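Purified P. pyralis luciferase, 10 nM final, with Km-level 10 uM D-luciferin and 10 uM ATP in 50 mM Tris acetate pH 7.5, 10 mM Mg acetate, 0.01% Tween-20, 0.05% BSA; 6-point qHTS titration about 60 µM downward; luminescence read.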
SMN2 splice up: qHTS Assay for Enhancers of SMN2 Splice Variant Expression. AID 1458, 2008. actives 2.8% (n = 210,000). HEK293 SMN2-luciferase splicing reporter, luminescence, 30-36 h. Potency, µM (doses to about 46.1 µM), inactives show at the highest dose activity change, positive = activation, hits mostly activators; further: % of control where 0% means no effect; nearly all actives have a fitted effect of over 55% in size
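HEK293 cells carry an SMN2 minigene-luciferase reporter in which exon 7 inclusion puts luciferase in frame. Cells were seeded at 2000 cells/well, attached for 10-12 hours, then exposed to compounds for 30-36 hours at 37C before ONE-Glo luminescence.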
uPA surface inh: qHTS for Inhibitors of Cell Surface uPA Generation. cell surface uPA generation assay, qHTS. Potency, µM (doses to about 38.3 µM), inactives show top-dose activity change, negative = inhibition, hits mostly inhibitors. actives 0.31% (n = 330,000). AID 540303, 2011; active means well fitted inhibition curve with a large enough effect; inconclusive means small, poorly fitted or top-dose-only effect; inactive means no such curve, though single readings can be large or run the other way; tested in mouse RAW 264.7 cells; further: on the % scale 0 is the no-effect control and ±100 the full control effect; nearly all actives have a fitted effect of over 55% in size
NPC1 prom act: qHTS Assay for NPC1 Promoter Activators | Huh7 NPC1 promoter luciferase reporter, 24 h | Potency, µM (doses to about 9.22 µM), without a hit: at the top dose activation, usual class: activators | actives 2.4% (n = 320,000) | AID 485313, 2010; further: % of control where 0% means no effect; nearly all actives have a fitted effect of over 60% in size
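Quantitative HTS used a cell-based reporter: Huh7 cells stably bearing the NPC1 promoter upstream of luciferase were treated with compounds for 24 h, and promoter activation was read as luminescence.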
Rab9 promoter act: qHTS Assay for Rab9 Promoter Activators; Huh7 Rab9 promoter-luciferase reporter, luminescence, 24 h; Potency, µM (highest dose often 9.22 µM), without a hit: at the highest dose activation, negative = inhibition, hits mostly activators; actives 2.8% (n = 320,000); AID 485297, 2010; further: % of control where 0% means no effect; nearly all actives have a fitted effect of over 60% in size
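Promoter activation is measured as luciferase luminescence in Huh7 cells stably transfected with a Rab9 promoter–luciferase construct, following 24 h compound exposure at 37 °C and 10 min reagent incubation at ambient temperature.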
ELG1 genotox: qHTS screen for small molecules that induce genotoxicity in human embryonic kidney (HEK293T) cells expressing luciferase-tagged ELG1; HEK293T ELG1-luciferase reporter, luminescence, 16 h; Potency, µM (series often up to 46 µM), inactives show at the top dose activity change, positive = activation, hits mostly activators; actives 1.3% (n = 330,000); AID 504466, 2011; further: % of control where 0% means no effect; nearly all actives have a fitted effect of over 60% in size
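DMSO vehicle served as control against compound-treated ELG1-luciferase HEK293T cells; exposure lasted 16 hr at 37 °C and 5% CO2, followed by ONE-Glo luminescence detection after 30 min.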
Numbers without * were called inactive; ? = inconclusive; . = not tested or not shown; [ ] = dose if it differs, or a comment. Unless noted, the call rests on the fitted dose curve; in most records, active means well fitted curve in the direction sought with a large enough effect; inconclusive means small, poorly fitted or top-dose-only effect, or another doubt; inactive means no such curve, though single readings can be large; an effect the other way counts as inactive or inconclusive. Potency means the concentration at half of the fitted maximal effect.

SMILES	FLuc counter	SMN2 splice up	uPA surface inh	NPC1 prom act	Rab9 promoter act	ELG1 genotox
O=C(Oc1ccccc1/C=C\C(=O)c1cc2ccccc2o1)c1cccc(F)c1	8.5µM*	-106%	-8%	23%	?	?
COc1ccc(Oc2c(C(F)(F)F)oc3c(CN4CCCC(C)C4)c(O)ccc3c2=O)cc1 (centres undefined)	2%	-3%	.	.	.	.
CCOc1cccc(C(=O)Nc2cc(C)c(O)c(-c3nc4ncccc4o3)c2)c1	?	6%	.	.	.	.
O=C(CN1C(=O)c2ccccc2S1(=O)=O)c1ccccc1	0.6µM*	1%	-7%	?	?	0%
Cc1cc2nc3c(=O)n(C)c(=O)n(C)c3nc2cc1N=CN(C)C	-3%	-2%	.	.	.	.
COc1cccc(/C=C/C(=O)c2cccc([N+](=O)[O-])c2)c1OC	11µM*	-2%	-3%	9%	-7%	?
COc1cccc(/C=C/C(=O)Nc2ccccc2N2CCOCC2)c1	17µM*	.	-4%	0%	9%	.
CSC1=NSC2=NC(=O)/C(=C\c3ccc(OC(=O)c4ccco4)cc3)C(=N)N12	19µM*	.	-23%	3.5µM*	1.6µM*	?
O=C(Nc1ccc2cn[nH]c2c1)c1c(Cl)cccc1Cl	-5%	-2%	-1%	0%	-2%	-3%
CNC(=O)c1ccccc1Sc1cccc2cccc(C(=O)O)c12	1%	.	6%	4%	-2%	0%
O=C(N/N=C/c1cc2c(cc1Br)OCO2)c1ccccn1	2.7µM*	.	-2%	2.5µM*	1.3µM*	?
Cc1cc2ncn(C(=O)N3CCC(C)CC3)c2cc1C	?	16µM*	3%	23%	?	12%
COC(=O)c1cn[nH]c1NC(=S)Nc1ccc(C)cc1Cl	0.38µM*	16%	.	0.4µM*	0.56µM*	0.58µM*
C=CCOC(=O)N[C@H](/C(C(=O)OC)=C(\C)NCc1ccccc1)c1cccc(F)c1	.	-7%	.	.	.	.
O=C(O)/C=C/c1ccc(O)cc1	.	.	-22%	.	.	.
CC(C)(C)c1ccc(OCC(=O)NNC(=S)NC(=O)c2ccco2)c(Br)c1	9.5µM*	.	3%	-4%	3%	1%
Cc1ccc(-c2nc3cc(N)ccc3o2)c(C)c1	0.67µM*	?	-13%	?	0.56µM*	2.6µM*
CS(=O)(=O)N1CCN(c2ccc(NC(=O)c3ccc(Br)o3)cc2)CC1	-15%	7.1µM*	5%	2.8µM*	3.2µM*	1.5µM*
COc1ccc(-c2nc3cc(C(C)C)ccc3o2)cc1NC(=O)COc1ccc(C)cc1C	-3%	-3%	.	.	.	.
CCCCOC(=O)CSc1nnc(-c2ccc(Cl)cc2Cl)o1	?	-21%	-6%	6%	-3%	0%
CC(C)=NNc1nc(-c2ccccc2)cs1	19µM*	-17%	0%	16%	12%	?
COc1ccc(OCC(=O)Nc2nc3cc4c(cc3s2)OCCO4)cc1	.	.	0%	.	.	-2%
CCc1ccc2occ(CC(=O)Nc3c(C(=O)Nc4ccc(OC)cc4)oc4ccccc34)c2c1	-1%	-4%	.	.	.	.
N=C1S/C(=C\c2ccccc2F)C(=O)N1c1ccc(F)cc1	1%	7%	19%	0%	-3%	0%
Cc1nc(N)sc1-c1csc(Nc2ncccn2)n1	3µM*	5.6µM*	-3%	?	0.56µM*	23µM*
SMILES	FLuc counter	SMN2 splice up	uPA surface inh	NPC1 prom act	Rab9 promoter act	ELG1 genotox
COc1cccc(NC2=Nc3cccc4cccc2c34)c1	12µM*	14%	-1%	-3%	-3%	4%
Cc1nnc(N2CCC(C(=O)NCCc3ccccc3Cl)CC2)c2nn(-c3ccccc3)c(C)c12	-17%	.	.	.	.	.
COc1ccc2cc3cc(C(=O)NC(C)C)oc3nc2c1	17µM*	.	-1%	?	2µM*	?
CCc1ccccc1Nc1cc(C(=O)NC2CCC(C)CC2)c2ccccc2n1 (centres undefined)	5%	10%	.	.	.	.
COc1cccc(NC(=O)CSc2nnc(NC(=O)NC3CCCCC3)s2)c1	1.5µM*	.	.	.	.	.
Cc1ccc(NC(=O)CSc2ncccc2C(=O)Oc2cccc([N+](=O)[O-])c2)cc1Cl	?	11µM*	-3%	4.5µM*	?	23µM*
Cc1cc(Cl)ccc1OCc1cc(=O)n2c3c(sc2n1)CCCC3	-4%	-6%	.	.	.	.
COc1cccc(Nc2ncnc3ccccc23)c1	11µM*	14µM*	-19%	?	?	4.6µM*
O=C(N/N=C/c1ccccc1Cl)c1ccc(F)cc1	2.7µM*	12%	.	2.2µM*	2.5µM*	?
CO[C@@H]1c2cc(F)ccc2/C(=C\CCOC(=O)C/C=C/c2ccccc2)[C@H]1C	.	3%	.	.	.	.
CCCn1c2ccccc2c2cnn(CC(=O)NCCc3ccc(C)cc3)c(=O)c21	-14%	.	.	.	.	.
COc1cccc(-c2ccc(NC(=O)C3CCCN(CCCn4nc(C)cc4C)C3)cc2)c1 (centres undefined)	?	.	-5%	7%	-5%	2%
CCOC(=O)c1ccc(NC(=O)CSc2nnc(CNC(=O)c3ccc(OC)cc3)n2CC)cc1	15µM*	8%	.	.	.	.
COc1ccc(Cn2c(SCc3ccc(C(=O)NCc4ccccc4F)cc3)nc3cccnc32)cc1	-19%	-15%	.	.	.	.
C/C(=N\NC(=O)c1nnn(-c2nonc2N)c1C(C)C)c1ccncc1	0%	.	2%	16%	-13%	-5%
CC1CCN(C(=O)CSc2nnc(-c3ccccc3)o2)CC1	-13%	7%	.	.	.	.
Cc1cccc2c(=O)n3c(cc12)-c1[nH]c2ccccc2c1CC3	.	.	4%	.	.	.
CN(C)c1ccc(/C=C2\SC(=O)N(CCc3nnc(N)s3)C2=O)cc1	0.13µM*	.	-5%	0.1µM*	?	?
O=C(COC(=O)c1cnccn1)c1ccc2c(c1)CCCC2	4.8µM*	6%	1%	9%	9%	-4%
CCc1nc(SCC(=O)NC2CC2)c2c(C)c(C)sc2n1	0%	.	0%	-2%	-6%	0%
O=C(c1ccc(Cl)cc1)c1cnc2ccccn12	9.5µM*	9%	2%	3.2µM*	2.5µM*	12µM*
CN(C)CCSc1nc2cc(S(=O)(=O)N3CCCCC3)ccc2o1	.	.	-14%	.	.	-6%
O=C(Nc1cccc(O)c1)c1ccc(Br)cc1	12µM*	4%	.	?	?	5.8µM*
